High-throughput results deposited in PubChem by several laboratories.
Sampled rows, rich in hits. Any-hit rate of the full collection: about 0.98%.
Cardiac RTF inh – cardiac RTF calcium desensitization; P19429+P45379; IANBD-labeled cardiac RTF, Ca2+ fluorescence; inhibition, % at 7.15 µM; 0.12% of 340,000 active; AID 493244;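 active = inhibition above the mean inhibition of all tested compounds plus 3 SD, cut at about 17% in these data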;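 also: assay run at fixed EC70 calcium of 1.6 mM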
cardiac RTF act – increases calcium sensitivity of human cardiac regulated thin filaments; P19429+P45379; IANBD-labeled TnC RTF fluorescence at EC20 calcium; 0% EC20 calcium, 100% full calcium; activation, % at 7.2 µM; 0.24% of 340,000 active; AID 493008;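 active = activation above the mean over all tested compounds plus 3 SD, cut at about 30% in these data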;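 also: rise in fluorescence read as greater calcium sensitivity of cardiac thin filaments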
LANA DNA inh – inhibitors of KSHV LANA C-terminal domain DNA binding; MBP-C-LANA/FAM-LBS DNA binding, fluorescence polarization; inhibition, % at 9 µM; 0.078% of 340,000 active;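 active = highest replicate inhibition at or above 60% at 9 µM, even if other replicates fall short; inactive = all replicates below 60% inhibition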;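 also: 0% = neutral control wells and 100% = 4 µM acridine orange control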
LANA-H2B inh – blocks KSHV LANA binding to histone H2A/H2B; 0.6% of 320,000 active; inhibition, % (concentration not given with the values); AID 2629; cell-free LANA-H2A/H2B peptide, fluorescence polarization; in the data active = inhibition mostly above about 10%, no sharp cut-off; inactive = mostly below about 6.7%
Target sequence (Q9QR71 whole entry, looked up): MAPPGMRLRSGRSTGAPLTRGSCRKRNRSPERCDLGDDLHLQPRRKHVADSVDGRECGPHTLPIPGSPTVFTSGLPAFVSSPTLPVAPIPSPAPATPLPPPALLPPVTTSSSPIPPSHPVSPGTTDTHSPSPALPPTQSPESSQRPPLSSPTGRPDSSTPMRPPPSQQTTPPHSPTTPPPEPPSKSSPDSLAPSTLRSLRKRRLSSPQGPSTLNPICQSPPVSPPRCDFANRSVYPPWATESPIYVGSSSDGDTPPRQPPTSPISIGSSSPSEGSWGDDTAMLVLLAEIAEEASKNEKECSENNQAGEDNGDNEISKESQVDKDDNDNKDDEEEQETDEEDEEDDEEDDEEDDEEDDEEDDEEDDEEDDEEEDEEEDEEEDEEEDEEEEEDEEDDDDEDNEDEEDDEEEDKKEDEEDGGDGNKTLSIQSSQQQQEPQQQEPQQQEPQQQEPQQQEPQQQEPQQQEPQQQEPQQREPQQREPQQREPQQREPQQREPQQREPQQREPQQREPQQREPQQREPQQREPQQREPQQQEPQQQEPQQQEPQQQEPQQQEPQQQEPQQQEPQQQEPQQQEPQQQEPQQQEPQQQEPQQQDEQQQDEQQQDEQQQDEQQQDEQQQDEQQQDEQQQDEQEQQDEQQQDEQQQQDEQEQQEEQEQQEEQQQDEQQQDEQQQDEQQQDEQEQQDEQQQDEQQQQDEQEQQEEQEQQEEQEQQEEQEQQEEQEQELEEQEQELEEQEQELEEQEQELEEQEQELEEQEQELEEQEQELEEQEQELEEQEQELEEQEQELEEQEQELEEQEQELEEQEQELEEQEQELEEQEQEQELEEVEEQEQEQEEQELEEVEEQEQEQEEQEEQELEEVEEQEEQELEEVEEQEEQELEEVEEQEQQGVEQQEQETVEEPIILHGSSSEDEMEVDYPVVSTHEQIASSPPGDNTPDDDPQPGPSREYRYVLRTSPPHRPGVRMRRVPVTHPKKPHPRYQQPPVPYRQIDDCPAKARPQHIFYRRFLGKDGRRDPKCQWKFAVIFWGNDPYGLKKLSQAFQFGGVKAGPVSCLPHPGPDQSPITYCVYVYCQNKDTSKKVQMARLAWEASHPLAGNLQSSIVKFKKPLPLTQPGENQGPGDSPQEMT
Keap1-Nrf2 PPI – Keap1-Nrf2 (human) interaction inhibition. inhibition, % at 9.4 µM. Keap1 Kelch-Nrf2 peptide fluorescence polarization, 1536-well. 0.15% of 340,000 active. Q14145; in the data active = inhibition above about 12%;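 also: human Keap1 Kelch domain with fluorescein labeled Nrf2 9mer peptide probe; 0% = neutral control wells and 100% = peptide positive control; higher means more block of Keap1 binding to Nrf2 peptide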
Keap1 Kelch bind – binders of human Keap1 Kelch domain; Keap1 Kelch thermal shift, delta Tm; stronger effect = higher value; 8% of 400 active; shares compounds with Keap1-Nrf2 PPI; max delta Tm, degrees C; in the data active = max delta Tm above about 0.48 degrees C
Dye-only ctr – counter-screen for Keap1 thermal shift hits: dye-only artifacts. AID 651858. shares compounds with Keap1-Nrf2 PPI. 140 tested, under 10 active. Sypro Orange dye-only thermal melt, no protein, delta Tm; top dose 26 µM. delta Tm, degrees C (no concentration beside the values);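 active = at highest dose tested, delta Tm positive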
Starred values were filed as active, the others as inactive; i = inactive; . = not tested or not shown; + = active, no number.

SMILES	Cardiac RTF inh	cardiac RTF act	LANA DNA inh	LANA-H2B inh	Keap1-Nrf2 PPI	Keap1 Kelch bind	others
CC(C)N1CC=C2C(C#N)=C(N)C(C#N)(C#N)C(c3ccccc3)C2C1 (configuration not stated)	-77.4	46.0*	33.3	+	12.4*	-0.09	Dye-only ctr=-29.7
Cc1ccc(O)c(C(=O)c2cnc3c(c2)c(C)nn3-c2ccccc2)c1	-6.7	-7.7	1.4	0.8	22.6*	-0.1	Dye-only ctr=-27.9
CC1(C)CC(=O)C2=C(C1)OC(N)=C(C#N)[C@@H]2c1ccccc1[N+](=O)[O-]	-52.8	41.3*	35.8	9.1	39.2*	-0.02	Dye-only ctr=-27.8
O=C(CCCN1C(=O)/C(=C/c2cccc(Br)c2)SC1=S)Nc1cccnc1	.	.	-0.9	1.7	-1.4	.
Nc1cccc2cc(S(=O)(=O)O)ccc12	6.0	-11.4	73.4*	.	14.5*	0.24
O=C1c2ccccc2-c2onc3ccc(Oc4ccccc4)c1c23	-56.1	31.1*	10.5	0.2	56.3*	-0.07	Dye-only ctr=-30.3
C/C(C/C(C)=C1/SC(=S)NC1=O)=C1\SC(=S)NC1=O	-6.5	-5.3	32.1	.	49.3*	1.97*
CCOc1ccc(CCNC(=O)c2cc(=O)[nH]c3ccc(S(=O)(=O)N(CC)CC)cc23)cc1OCC	-4.5	6.0	0.9	-1.6	3.4	.
COc1ccc(CNC(=O)C2CCCN(c3nn4c(=O)cc(C)nc4s3)C2)cc1 (configuration not stated)	6.2	2.5	-0.2	5.9	-2.7	.
COc1ccc(NS(=O)(=O)c2c(C)cc(C)cc2C)cc1	4.4	-12.7	2.5	-0.4	-2.4	.
CNc1nnc(SCC(=O)c2cc(C)n(C3CC3)c2C)s1	-5.2	-0.7	26.2	1.3	46.2*	-0.08
N#Cc1c(SCC(=O)Nc2nncs2)sc2c(O)cc(=O)[nH]c12	-12.4	-5.0	19.6	-1.4	20.7*	0.19	Dye-only ctr=-32.5
O=c1cc(CN2CCCc3ccccc32)nc2sccn12	-50.9	61.9*	43.3	11.0	58.3*	0.01
COc1ccc(NC(=O)CSc2ccc3c4c(cccc24)C(=O)c2ccccc2-3)cc1	-18.0	26.6	1.1	4.5	-1.0	.
CC(/C=C1\SC(=S)N(CCC(=O)Nc2cccc(C(=O)O)c2)C1=O)=C\c1ccccc1	-5.7	-1.3	16.1	-3.8	2.7	.
CCN(CC)c1nc2ccccc2nc1C(C#N)C(=O)NCCCOC (configuration not stated)	-1.8	-3.2	-0.4	-42.2	3.2	.
Cc1nc(-c2ccc(S(=O)(=O)N3CCCN(CCc4ccccc4)CC3)s2)cs1	.	.	30.0	-4.2	62.6*	-0.22
Cc1ccc(S(=O)(=O)NCC(=O)OCC(=O)Nc2ccc3c(c2)OCCO3)cc1	-19.2	6.6	26.8	19.0*	32.0*	-0.16	Dye-only ctr=-22.2
Cc1cc2nc3c(=O)n(C4CCCCC4)c(=O)[nH]c3nc2cc1N	i	565.8*	96.5*	.	47.6*	-0.03	Dye-only ctr=-24.8
O=C(CSCCO)Nc1cccc([N+](=O)[O-])c1	2.8	10.5	-0.6	4.7	-5.0	.
O=C(O)C1C=Cc2ccccc2N1C(=O)c1ccccc1 (configuration not stated) (tested in a mixture with another compound)	-12.2	-6.0	1.4	.	-2.8	.
Cn1ccnc1C(=O)Cc1ccc([N+](=O)[O-])cc1	.	.	.	0.2	.	.
CCC(=O)c1cn(CC(=O)Nc2ccc(OC)cc2)c2ccccc12	-5.2	1.9	25.5	7.7	54.6*	0.01
CCOc1cc(C2C(C#N)=C(N)OC(C)=C2C(C)=O)cc(Br)c1O (configuration not stated)	-24.4	19.3	47.0	16.7	26.2*	-0.1
COc1ccccc1NC(=O)CC(=O)c1ccccc1	0.6	-1.6	-0.6	-0.1	2.3	.
SMILES	Cardiac RTF inh	cardiac RTF act	LANA DNA inh	LANA-H2B inh	Keap1-Nrf2 PPI	Keap1 Kelch bind	others
CCNC(=O)C12CCC(C)(c3nc4cc(C)c(C)cc4nc31)C2(C)C (configuration not stated)	-3.1	-0.4	-0.3	2.5	-0.8	.
Cc1ccsc1/C=N/NC(=O)c1cccnc1	5.2	1.2	0.0	-6.6	-1.5	.
N=c1c(C(=O)NCc2ccc(F)cc2)cc2c(=O)n3ccccc3nc2n1Cc1cccnc1	-12.6	7.6	23.3	-0.4	13.1*	-0.04	Dye-only ctr=-22.5
N#Cc1ccccc1OCC(=O)NNC(=O)CCNC(=O)c1ccccc1	-6.8	-3.8	-0.8	0.2	-4.9	.
Nc1cccc2c1C(=O)N(C(=O)c1cccc(S(=O)(=O)N3CCCC3)c1)C2=O	-9.7	3.8	2.5	5.3	-8.5	.
COc1ccc(-c2c(C#N)c(N)nc3sc(C(=O)c4ccccc4)c(N)c23)cc1	-18.6	18.9	2.4	5.2	-8.0	.
COc1cc2c(cc1OC)C(c1cccc([N+](=O)[O-])c1)N(C(=O)c1ccccc1C(=O)O)CC2 (configuration not stated)	-8.5	5.2	2.9	1.8	-6.9	.
Cc1ccc(Cn2c(=N)c(C(=O)NC3CCCC3)cc3c(=O)n4ccccc4nc32)cc1	-11.8	-1.6	-0.8	12.9	15.6*	-0.15	Dye-only ctr=-26.7
COC(=O)c1cc(N2CCN(C)CC2)nc2ccccc12	-62.5	50.4*	52.7	2.9	30.6*	-0.03
CCOC(=O)c1c(C)oc2c1c(C=NCCO)c(O)c1ccccc12	-20.9	24.0	7.8	.	22.6*	-0.18	Dye-only ctr=-28.7
O=C(Nc1nc(-c2ccncc2)cs1)C1c2ccccc2Oc2ccccc21	0.2	-4.8	-1.9	-5.3	-5.6	.
CC(C)N1CC=C2C(C#N)=C(N)C(C#N)(C#N)[C@H](c3ccoc3)[C@H]2C1	.	.	.	18.6	.	.
CCC(C)NC(=O)CCn1c(=O)c2cccn2c2ccc(F)cc21 (configuration not stated)	-9.0	2.1	-1.5	0.1	-4.6	.
Cc1ccc(C2=CC(c3cccs3)n3nnnc3N2)cc1 (configuration not stated)	-1.2	5.1	33.0	23.0*	34.5*	-0.06	Dye-only ctr=-26
O=C(Cc1ccc(S(=O)(=O)N2CCOCC2)s1)Nc1nc2c(s1)CCCC2	-1.6	12.9	17.7	-1.1	17.6*	0.08
CC(C)n1c(N2CCN(S(=O)(=O)c3cccc([N+](=O)[O-])c3)CC2)nc2ccccc21	-4.2	1.7	-0.8	1.4	1.1	.
Cc1ccc(C(=O)N/C(=C\c2ccc(-c3ccccc3[N+](=O)[O-])o2)C(=O)NCCCN(C)C)cc1	-11.6	11.4	32.3	6.6	13.9*	0.02
CC(C)CN(C(=O)CN1C(=O)NC(c2ccccc2)(c2ccccc2)C1=O)C1CCS(=O)(=O)C1 (configuration not stated)	-1.9	2.5	-1.1	2.0	1.8	.
N=c1c(C(=O)NC2CCCC2)cc2c(=O)n3ccccc3nc2n1C1CCCCC1	6.5	-0.4	16.5	1.4	17.2*	-0.06
COc1ccc(C(=O)C2CCCN(C(=O)c3cc(C(C)C)no3)C2)cc1F (configuration not stated)	7.7	-3.4	-1.4	-1.8	2.5	.
CSc1ccc(/C=C/C(=O)OCC(=O)NC2CC2)cc1	-3.7	-3.5	1.7	-4.7	-0.4	.
